Assay [1] in a line: CCTE_Shafer_MEA_acute_spike_number: CCTE's Neural Acute Assay for Total Number of Spikes, Shafer Lab (AID 2284008; active = hit-call score of the fitted dose curve at least 0.9, where 1 is the maximum; inactive = score below 0.9). In short, it runs like this: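 Read-out is the total spike count over 40 min, expressed as percent change from each well's own pre-treatment baseline and fitted in the loss direction against DMSO. Rat cortical neurons were exposed at 0.03-40 uM on DIV 13 or 15.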

Assay [2] is described as follows: CCTE_Shafer_MEA_acute_burst_number: CCTE's Neural Acute Assay for Single-Electrode Bursts, Shafer Lab (AID 2284013; active = hit-call score of the fitted dose curve at least 0.9, where 1 is the maximum; inactive = score below 0.9). In short, it runs like this: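 Primary rat cortical neurons on 16-electrode MEA wells, DIV 13 or 15, exposed to compound (0.03-40 uM; ≥3 wells); 40-min recordings at 37 C before and after treatment. Burst count expressed as percent change from baseline, DMSO as negative control.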

A short description of assay [3]: CCTE_Shafer_MEA_acute_per_burst_spike_number_mean: CCTE's Neural Acute Assay for Average Number of Spikes Per Burst, Shafer Lab (AID 2284015; active = hit-call score of the fitted dose curve at least 0.9, where 1 is the maximum; inactive = score below 0.9;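 note: hits are decreases in mean spikes per burst versus baseline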). Put shortly:
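Primary rat cortical neurons on 48-well MEA plates, treated on DIV 13 or 15 at 0.03-40 uM. Spontaneous activity recorded 40 min before and 40 min after compound at 37 C; percent change in mean spikes per single-electrode burst per well, fitted in the loss direction versus DMSO.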

Assay [4] can be described thus: CCTE_Shafer_MEA_acute_interburst_interval_mean: CCTE's Neural Acute Assay for Mean Interburst Interval, Shafer Lab (AID 2284016; active = hit-call score of the fitted dose curve at least 0.9, where 1 is the maximum; inactive = score below 0.9;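 note: percent change of mean interburst interval versus each well's own pre-dose baseline; curves fitted for decrease in interburst interval relative to DMSO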). In short, it runs like this:
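Primary rat cortical neurons on 16-electrode MEA wells were recorded 40 min at baseline on DIV 13 or 15, then 40 min after compound (0.03-40 uM), at 37 C. Value is percent change in mean interburst interval per well, DMSO as negative control.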

Assay [5] in a line: CCTE_Shafer_MEA_acute_burst_percentage_mean: CCTE's Neural Acute Assay for Percentage of Spikes in a Burst, Shafer Lab (AID 2284017; active = hit-call score of the fitted dose curve at least 0.9, where 1 is the maximum; inactive = score below 0.9). Put shortly:
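Primary rat cortical neurons on 16-electrode MEA wells; 40 min baseline recorded at DIV 13 or 15, then 40 min after compound (0.03-40 uM) at 37 C. Well-mean fraction of spikes in single-electrode bursts; percent change from baseline, DMSO as negative control.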

A short description of assay [6]: CCTE_Shafer_MEA_acute_burst_percentage_std: CCTE's Neural Acute Assay for Standard Deviation of Burst Percentage, Shafer Lab (AID 2284018; active = hit-call score of the fitted dose curve at least 0.9, where 1 is the maximum; inactive = score below 0.9;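 note: fitted in the negative direction so actives lower burst percentage SD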). In short, it runs like this: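 Value is percent change from baseline in the across-electrode SD of spikes-in-bursts percentage, wells with >/= 10 active electrodes. Acute 40-min exposure to 0.03-40 uM on DIV 13 or 15 rat cortical cultures, recorded at 37 C after 40-min baseline.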

Assay [7] in a line: CCTE_Shafer_MEA_acute_per_network_burst_spike_number_mean: CCTE's Neural Acute Assay for Average Number of Spikes in a Network Burst, Shafer Lab (AID 2284019; active = hit-call score of the fitted dose curve at least 0.9, where 1 is the maximum; inactive = score below 0.9). Put shortly: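 Percent change from baseline in mean spikes per network burst, spikes detected at 8x rms noise. Each compound at 0.03-40 uM in at least three wells of rat cortical cultures, recorded 40 min before and 40 min during exposure.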

Assay [8] in a line: CCTE_Shafer_MEA_acute_per_network_burst_spike_number_std: CCTE's Neural Acute Assay for Standard Deviation of Number of Spikes in a Network Burst, Shafer Lab (AID 2284020; active = hit-call score of the fitted dose curve at least 0.9, where 1 is the maximum; inactive = score below 0.9;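 note: fitted for decrease in spike-number SD versus DMSO so actives lower it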). In short, it runs like this: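 Endpoint: percent change from 40 min baseline in standard deviation of spikes per network burst, after 40 min compound exposure (0.03-40 uM, 37 C). Cortical rat neurons on MEA at DIV 13 or 15; spikes detected at 8x rms noise, 300-5000 Hz band-pass.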

Assay [9] addresses rat Thyrotropin Releasing Hormone Receptor (TRH), Trhr (gene 25570) (UniProt Q01717). In words: NVS_GPCR_rTRH: NovaScreen (NVS) G Protein-Coupled Receptor Assay for rat Thyrotropin Releasing Hormone Receptor (TRH) (AID 2283329).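 Note: hit means lower bound tracer signal versus DMSO baseline.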 In short, it runs like this:
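Cell-free radioligand binding on rat forebrain membranes; bound tracer measured by filter-based scintillation counting 4 hours after dosing. Loss of signal versus DMSO baseline indicates displacement; primary screen at 25 uM in duplicate, actives then run in concentration series.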

In assay [10] the target is human Peroxisome Proliferator-activated Receptor alpha (PPARa), PPARA (gene 5465) (UniProt Q07869). In words: NVS_NR_hPPARa: NovaScreen (NVS) Nuclear Receptor Binding Assay for human Peroxisome Proliferator-activated Receptor alpha (PPARa) (AID 2283359).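 Note: activity means loss of TR-FRET signal versus DMSO baseline.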 In short, it runs like this:
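Loss of TR-FRET binding signal relative to DMSO was measured 1 h after chemical addition to extracted receptor protein. Chemicals were first tested in duplicate at 25 uM, and actives were followed up in concentration series.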

Assay [11] relates to Thyroperoxidase (TPO), gene 54314. In words: CCTE_Simmons_AUR_rTPO: CCTE's Amplex UltraRed Assay for Thyroperoxidase (TPO) Inhibition, Simmons Lab (AID 2283662).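 Note: potency for loss of signal meaning inhibition of peroxidase activity.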 In short, it runs like this: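 Rat thyroid microsomal TPO + 25 uM AUR in 200 mM K phosphate; cpd 5 nM–87.5 uM [final], 8 conc, 0.5% DMSO; 300 uM H2O2 starts rxn; 37C dark 30 min; endpoint FI 544/590 nm; n=3.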
Assay [12] deals with Luciferin 4-monooxygenase (Photinus pyralis) (UniProt P08659). In words: CCTE_Simmons_QuantiLum_inhib_2: CCTE's Firefly Luciferase Inhibition Assay, Simmons Lab (AID 2283767). Put shortly: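 Eight-point titrations of each chemical, 5 nM–87.5 uM final in 0.5% DMSO, were run in three biological replicates against recombinant luciferase for 30 min at 37C. Bioluminescence signal loss, read on reagent injection, gave the inhibition endpoint.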
Sequence of Luciferin 4-monooxygenase (Photinus pyralis) (P08659 whole entry, looked up): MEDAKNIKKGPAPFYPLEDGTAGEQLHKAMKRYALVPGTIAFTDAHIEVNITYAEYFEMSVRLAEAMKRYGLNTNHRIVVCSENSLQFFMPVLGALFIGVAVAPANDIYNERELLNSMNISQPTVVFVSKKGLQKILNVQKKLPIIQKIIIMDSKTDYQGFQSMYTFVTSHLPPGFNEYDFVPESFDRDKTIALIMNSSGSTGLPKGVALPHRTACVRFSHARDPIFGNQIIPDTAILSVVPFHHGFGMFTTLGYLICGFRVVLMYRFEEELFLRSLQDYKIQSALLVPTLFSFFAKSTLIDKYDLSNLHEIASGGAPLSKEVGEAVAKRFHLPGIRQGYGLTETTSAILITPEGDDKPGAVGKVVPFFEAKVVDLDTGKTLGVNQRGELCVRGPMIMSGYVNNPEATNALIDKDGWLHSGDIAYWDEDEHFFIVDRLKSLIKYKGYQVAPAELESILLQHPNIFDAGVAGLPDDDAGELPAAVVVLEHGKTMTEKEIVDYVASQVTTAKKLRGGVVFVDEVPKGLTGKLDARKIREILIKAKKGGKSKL

Assay [13] concerns the target Nuclear receptor subfamily 1 group I member 2 (Homo sapiens) (UniProt O75469). In words: NVS_NR_hPXR: NovaScreen (NVS) Nuclear Receptor Binding Assay for human Pregnane X Receptor (PXR) (AID 2283365).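 Note: a drop in FRET signal versus DMSO baseline means the compound binds.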 In short, it runs like this:
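Human PXR protein, cell-free; compound added, incubated 2 h, TR-FRET read. Signal decrease vs DMSO = binding. Screened 25 uM duplicate, actives re-run as dilution series.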

Assay [14] can be described thus: CEETOX_H295R_MTT_cell_viability: Viability Assessment in the CeeTox HT-H295R MTT Assay (AID 2283718; active = hit-call score of the fitted dose curve at least 0.9, where 1 is the maximum; inactive = score below 0.9). Put shortly: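 MTT reduction (0.5 mg/ml, 4 h at 37 C; absorbance at 570 and 650 nm) gave viability as background-corrected percent change versus controls. H295R cells had 48 h forskolin (10 uM) prestimulation, then 48 h chemical exposure at 0.1% DMSO.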
Assay [15] deals with human Ephrin type-A Receptor 1 (EphA1), EPHA1 (gene 2041) (UniProt P21709). In words: NVS_ENZ_hEphA1: NovaScreen (NVS) Enzymatic Assay for human Ephrin type-A Receptor 1 (EphA1) (AID 2283158).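 Note: activity is signal loss versus DMSO meaning EphA1 kinase inhibition.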 Put shortly:
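Chemicals first tested in duplicate at 25 uM against recombinant EphA1 with a fluorescent substrate; those passing threshold went to singleton dose-response topping at 50 uM. Activity read 1 h later as mobility-shift fluorescence, loss of signal relative to DMSO.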

Assay [16] addresses human Phosphoinositide 3-kinase alpha (PI3Ka), PIK3CA (gene 5290) (UniProt P42336). In words: NVS_ENZ_hPI3Ka: NovaScreen (NVS) Enzymatic Assay for human Phosphoinositide 3-kinase alpha (PI3Ka) (AID 2283196). Put shortly:
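Fluorescence/mobility-shift readout of substrate conversion by recombinant enzyme, 1 h post-dosing. Primary screen in duplicate at 25 uM; actives (e.g. ≥30% inhibition) retested in singleton concentration-response, top concentration 50 uM.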

For assay [17], the target named is human Norepinephrine Transporter (NET), SLC6A2 (gene 6530) (UniProt P23975). In words: NVS_TR_hNET: NovaScreen (NVS) Transporter Assay for human Norepinephrine Transporter (NET) (AID 2283377).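 Note: cell-free membrane protein extracted from CHO cells expressing human NET.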 Put shortly: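 Single-concentration duplicate screen at 25 uM, then concentration-response for actives; displacement of specific radioligand from human NET in CHO membrane extracts, filter-based scintillation detection at 1 h relative to DMSO.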
Sequence of human Norepinephrine Transporter (NET), SLC6A2 (gene 6530) (P23975 whole entry, looked up): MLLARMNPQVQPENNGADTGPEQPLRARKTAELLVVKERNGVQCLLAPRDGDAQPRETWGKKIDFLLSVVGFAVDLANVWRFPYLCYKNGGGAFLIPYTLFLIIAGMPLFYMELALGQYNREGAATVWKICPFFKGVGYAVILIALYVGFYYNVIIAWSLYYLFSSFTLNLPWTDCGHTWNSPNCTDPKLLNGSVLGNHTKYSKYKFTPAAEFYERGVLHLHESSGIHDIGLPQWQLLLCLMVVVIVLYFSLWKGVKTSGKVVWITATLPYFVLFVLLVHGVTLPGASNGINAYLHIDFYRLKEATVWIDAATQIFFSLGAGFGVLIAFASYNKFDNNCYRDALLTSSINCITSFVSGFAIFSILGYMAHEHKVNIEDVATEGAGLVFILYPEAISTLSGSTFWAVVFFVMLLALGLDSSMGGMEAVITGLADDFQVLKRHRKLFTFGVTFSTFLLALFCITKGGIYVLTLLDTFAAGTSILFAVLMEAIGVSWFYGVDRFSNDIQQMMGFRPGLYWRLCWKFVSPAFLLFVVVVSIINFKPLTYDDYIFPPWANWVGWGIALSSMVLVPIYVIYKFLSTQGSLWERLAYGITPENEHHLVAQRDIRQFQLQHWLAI

Assay [18] is described as follows: CPHEA_Stoker_NIS_Cytotoxicity: Cytotoxicity Assessment for CPHEA's Radioactive Iodide Uptake (RAIU) Assay for Sodium/Iodide Symporter (NIS) Inhibition, Stoker and Laws Labs (AID 2283897). Put shortly: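 hNIS-HEK293T-EPA human kidney cells were exposed for 2 hours at room temperature to test chemicals (0.001–100uM, 0.5% final DMSO) in HEPES-buffered HBSS, pH 7.4. Viability was read as ATP content by luciferase bioluminescence, loss of signal versus DMSO.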

Assay [19] deals with Peroxisome proliferator-activated receptor gamma (Homo sapiens) (UniProt P37231). In words: NVS_NR_hPPARg: NovaScreen (NVS) Nuclear Receptor Binding Assay for human Peroxisome Proliferator-activated Receptor gamma (PPARg) (AID 2283370). In short, it runs like this:
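Chemicals were tested first in duplicate at 25 uM, then in concentration series if active. Binding to cell-free PPARg protein was measured by fluorescence polarization after 2 h, with loss of signal scored against DMSO.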

Assay [20] concerns the target human Dopamine Transporter (DAT), SLC6A3 (gene 6531) (UniProt Q01959). In words: NVS_TR_hDAT: NovaScreen (NVS) Transporter Assay for human Dopamine Transporter (DAT) (AID 2283374).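 Note: activity means loss of bound radioligand signal relative to DMSO.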 In short, it runs like this:
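Duplicate single-point screening at 25 uM preceded concentration-series follow-up of actives. Binding was measured by competitive displacement of a radioligand from DAT protein, filter-counted by scintillation 1 h after dosing. Decrease relative to DMSO taken as activity.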

Inconclusive results are not listed. Active and inactive are the calls of the source. Rule for the calls, unless noted: active = hit-call score of the fitted dose curve at least 0.9, where 1 is the maximum; inconclusive = response in the unintended direction; inactive = score below 0.9.

What is called AC50 is the concentration giving half of the maximal activity seen.

Sequence of Nuclear receptor subfamily 1 group I member 2 (Homo sapiens) (O75469 whole entry, looked up): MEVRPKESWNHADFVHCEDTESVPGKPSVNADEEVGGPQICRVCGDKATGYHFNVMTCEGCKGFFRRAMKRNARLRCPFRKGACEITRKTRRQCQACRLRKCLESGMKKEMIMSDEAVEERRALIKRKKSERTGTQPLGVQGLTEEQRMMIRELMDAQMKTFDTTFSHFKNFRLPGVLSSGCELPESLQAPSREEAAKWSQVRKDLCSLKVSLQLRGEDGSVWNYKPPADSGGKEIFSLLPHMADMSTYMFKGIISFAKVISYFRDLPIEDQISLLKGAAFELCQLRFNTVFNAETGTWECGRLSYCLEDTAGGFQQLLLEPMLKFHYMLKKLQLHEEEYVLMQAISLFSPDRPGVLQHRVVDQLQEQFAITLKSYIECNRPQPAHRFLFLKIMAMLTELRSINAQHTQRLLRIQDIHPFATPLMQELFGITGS
Sequence of human Peroxisome Proliferator-activated Receptor alpha (PPARa), PPARA (gene 5465) (Q07869 whole entry, looked up): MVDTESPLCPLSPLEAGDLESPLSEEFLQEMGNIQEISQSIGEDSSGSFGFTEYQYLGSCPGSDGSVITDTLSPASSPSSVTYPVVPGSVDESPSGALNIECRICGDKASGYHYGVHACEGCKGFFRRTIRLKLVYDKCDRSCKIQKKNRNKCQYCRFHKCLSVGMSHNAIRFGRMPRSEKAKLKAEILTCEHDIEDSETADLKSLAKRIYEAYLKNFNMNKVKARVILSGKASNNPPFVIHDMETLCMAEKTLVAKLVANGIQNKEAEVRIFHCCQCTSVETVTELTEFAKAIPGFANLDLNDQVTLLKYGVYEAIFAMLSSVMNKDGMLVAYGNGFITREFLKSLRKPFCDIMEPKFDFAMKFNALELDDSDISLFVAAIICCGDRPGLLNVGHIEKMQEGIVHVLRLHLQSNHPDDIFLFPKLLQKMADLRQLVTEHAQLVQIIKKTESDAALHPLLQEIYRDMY
Sequence of rat Thyrotropin Releasing Hormone Receptor (TRH), Trhr (gene 25570) (Q01717 whole entry, looked up): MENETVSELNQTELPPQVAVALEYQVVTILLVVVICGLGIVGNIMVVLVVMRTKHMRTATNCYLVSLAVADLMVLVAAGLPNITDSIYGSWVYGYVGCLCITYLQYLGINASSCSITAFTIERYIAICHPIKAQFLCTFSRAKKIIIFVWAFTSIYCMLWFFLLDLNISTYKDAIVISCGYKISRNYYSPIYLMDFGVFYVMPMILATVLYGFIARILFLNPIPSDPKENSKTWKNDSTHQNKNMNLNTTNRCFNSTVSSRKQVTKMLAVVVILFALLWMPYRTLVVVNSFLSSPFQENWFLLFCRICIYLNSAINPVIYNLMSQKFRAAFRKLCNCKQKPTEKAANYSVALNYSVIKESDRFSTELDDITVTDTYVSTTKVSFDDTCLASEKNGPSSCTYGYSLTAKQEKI
Sequence of human Ephrin type-A Receptor 1 (EphA1), EPHA1 (gene 2041) (P21709 whole entry, looked up): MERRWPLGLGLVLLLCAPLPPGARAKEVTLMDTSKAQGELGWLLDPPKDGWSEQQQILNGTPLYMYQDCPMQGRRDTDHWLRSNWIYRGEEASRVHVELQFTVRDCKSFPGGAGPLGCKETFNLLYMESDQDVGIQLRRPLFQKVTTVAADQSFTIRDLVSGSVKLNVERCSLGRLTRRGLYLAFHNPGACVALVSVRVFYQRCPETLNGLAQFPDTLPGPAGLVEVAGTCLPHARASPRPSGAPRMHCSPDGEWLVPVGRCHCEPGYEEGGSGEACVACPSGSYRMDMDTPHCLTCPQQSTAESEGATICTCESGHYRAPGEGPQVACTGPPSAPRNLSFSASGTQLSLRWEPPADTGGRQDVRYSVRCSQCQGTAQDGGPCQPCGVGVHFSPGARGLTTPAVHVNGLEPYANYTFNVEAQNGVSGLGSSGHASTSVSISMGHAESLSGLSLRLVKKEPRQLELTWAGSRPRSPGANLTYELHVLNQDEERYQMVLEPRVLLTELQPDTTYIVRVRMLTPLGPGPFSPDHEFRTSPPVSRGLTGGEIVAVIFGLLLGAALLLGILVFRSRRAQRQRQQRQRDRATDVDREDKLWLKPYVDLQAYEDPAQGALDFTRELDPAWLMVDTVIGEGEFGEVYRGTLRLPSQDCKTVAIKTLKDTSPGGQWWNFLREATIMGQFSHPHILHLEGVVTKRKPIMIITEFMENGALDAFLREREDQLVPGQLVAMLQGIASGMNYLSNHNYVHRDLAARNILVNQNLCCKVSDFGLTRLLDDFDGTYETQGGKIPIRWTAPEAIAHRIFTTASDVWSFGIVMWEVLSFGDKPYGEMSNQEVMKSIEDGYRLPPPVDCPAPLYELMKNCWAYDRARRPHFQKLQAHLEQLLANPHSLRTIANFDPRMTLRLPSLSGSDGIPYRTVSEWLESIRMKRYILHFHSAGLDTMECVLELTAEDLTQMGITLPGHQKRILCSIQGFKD
Sequence of human Phosphoinositide 3-kinase alpha (PI3Ka), PIK3CA (gene 5290) (P42336 whole entry, looked up): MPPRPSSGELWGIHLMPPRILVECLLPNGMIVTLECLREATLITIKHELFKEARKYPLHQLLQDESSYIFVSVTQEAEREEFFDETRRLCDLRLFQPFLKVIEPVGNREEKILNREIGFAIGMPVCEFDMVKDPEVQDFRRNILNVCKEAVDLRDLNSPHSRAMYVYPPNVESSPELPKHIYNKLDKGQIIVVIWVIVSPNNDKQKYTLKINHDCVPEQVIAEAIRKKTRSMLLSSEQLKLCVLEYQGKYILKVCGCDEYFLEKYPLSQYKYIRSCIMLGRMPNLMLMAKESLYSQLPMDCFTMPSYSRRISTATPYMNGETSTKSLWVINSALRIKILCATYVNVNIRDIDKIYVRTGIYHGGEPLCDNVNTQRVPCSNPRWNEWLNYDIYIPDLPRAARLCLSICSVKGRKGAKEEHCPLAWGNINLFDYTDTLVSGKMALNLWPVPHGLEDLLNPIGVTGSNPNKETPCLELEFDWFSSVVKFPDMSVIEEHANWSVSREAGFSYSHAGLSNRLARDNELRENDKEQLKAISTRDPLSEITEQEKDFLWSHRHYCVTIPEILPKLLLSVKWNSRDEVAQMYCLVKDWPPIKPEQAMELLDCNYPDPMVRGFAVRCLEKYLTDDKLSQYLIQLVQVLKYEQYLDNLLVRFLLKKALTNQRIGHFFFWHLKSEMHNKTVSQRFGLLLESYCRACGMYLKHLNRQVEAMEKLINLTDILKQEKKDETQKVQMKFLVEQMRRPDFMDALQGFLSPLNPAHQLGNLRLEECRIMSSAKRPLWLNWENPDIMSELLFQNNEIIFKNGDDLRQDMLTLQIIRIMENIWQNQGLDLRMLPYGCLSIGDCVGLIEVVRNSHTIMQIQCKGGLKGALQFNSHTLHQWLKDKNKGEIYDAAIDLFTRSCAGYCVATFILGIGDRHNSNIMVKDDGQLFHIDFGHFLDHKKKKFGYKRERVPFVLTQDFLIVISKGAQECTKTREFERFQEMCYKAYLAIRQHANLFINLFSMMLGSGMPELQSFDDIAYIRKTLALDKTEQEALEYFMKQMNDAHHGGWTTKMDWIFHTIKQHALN
Sequence of Peroxisome proliferator-activated receptor gamma (Homo sapiens) (P37231 whole entry, looked up): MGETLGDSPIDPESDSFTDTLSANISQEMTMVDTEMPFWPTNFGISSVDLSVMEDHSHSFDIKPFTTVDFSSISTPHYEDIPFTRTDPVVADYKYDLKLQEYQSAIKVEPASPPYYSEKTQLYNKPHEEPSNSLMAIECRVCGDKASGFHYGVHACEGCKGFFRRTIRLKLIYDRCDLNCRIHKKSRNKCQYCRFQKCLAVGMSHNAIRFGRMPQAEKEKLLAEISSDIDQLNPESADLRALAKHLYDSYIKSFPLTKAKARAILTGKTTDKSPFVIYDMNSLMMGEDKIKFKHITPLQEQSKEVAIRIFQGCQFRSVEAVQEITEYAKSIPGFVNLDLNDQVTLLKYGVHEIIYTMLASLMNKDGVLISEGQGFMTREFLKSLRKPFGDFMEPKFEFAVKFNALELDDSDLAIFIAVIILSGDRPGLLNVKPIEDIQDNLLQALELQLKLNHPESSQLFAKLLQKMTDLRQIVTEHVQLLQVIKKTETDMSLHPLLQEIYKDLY

Take `NC(N)=Nc1nc(CSCCC(N)=NS(N)(=O)=O)cs1`: the result in [1], in assay [2], in assay [3], in assay [4], in assay [5] and in assay [6] was inactive. In addition, the outcome in assay [7] and in [8] was inactive.
In the case of `CCCCCCC1CCC(=O)O1` (stereo unspecified), the outcome in assay [9] and in [10] was inactive.
Consider `CCCCC(CC)COC(=O)CS` (stereo unspecified), for which the outcome in assay [10] and in assay [12] was inactive. Further, in assay [11], the AC50 is 25.6 µM (active).
On to `C=C1CC[C@H]2C[C@@H]1C2(C)C`, for which the outcome in [9] and in [13] was inactive.
Turning to `Cc1cc(O)cc(C)c1Cl`, the outcome in assay [10] and in assay [14] was inactive.
For the compound `Cc1ccccc1S(N)(=O)=O`, the result in [15] and in assay [16] was inactive.
Turning to `O=C1NC(=O)[C@@H]2CC=CC[C@H]12`, in assay [17], the outcome was inactive.
On to `O=C(O)c1ccccc1C(=O)O`, for which, in [14], the result was inactive.
As to `O=C(OCc1ccccc1)c1ccccc1`, the outcome in assay [13] and in assay [18] was inactive.
For `CC(=O)CCc1ccccc1`, the compound was called inactive in assay [16].
For `O=C(Oc1ccccc1)c1ccccc1`, the compound was called inactive in [9].
As for `Sc1nc2ccccc2s1`, the result in assay [10], in [14] and in assay [12] was inactive. Moreover, in [11], the AC50 was 1.42 µM (active).
On to `CCC(C)=NO`, for which the call in assay [17] was inactive.
Regarding `O=C(CC(C(=O)OC1CCCCC1)S(=O)(=O)O)OC1CCCCC1` (stereo unspecified), the AC50 in [13] was 8.32 µM (active). In addition, in assay [19], the compound was classed as inactive.
Turning to `COC(=O)[C@]1(C)CCC[C@@]2(C)[C@H]1CC=C1C=C(C(C)C)CC[C@@H]12`, the compound was called inactive in assay [9], in assay [13] and in assay [18].
With `O=C(C(=O)c1ccccc1)c1ccccc1`, the AC50 in assay [20] was 1.07 µM (active).
Turning to `CCC(C)NC(N)=O` (stereo unspecified), in assay [20], the half-maximal activity concentration (AC50) is 26.9 µM (active).
For the compound `CCCCOC(=O)COc1ccc(Cl)cc1Cl`, in assay [14], the outcome was inactive.
Turning to `CCO[Si](OCC)(OCC)c1ccccc1`, the outcome in assay [15] was inactive.
For the compound `c1ccc(CNc2ncnc3nc[nH]c23)cc1`, in assay [14], the compound was called inactive.
As to `CCCCCC[C@@H](O)C/C=C\CCCCCCCC(=O)O`, the compound was classed as inactive in [9] and in assay [18]. Moreover, the values for the AC50 in assay [10] and in assay [19] were 36.8 µM (active) and 15.1 µM (active), respectively.
Take `Clc1ccccn1`: the AC50 in assay [15] was 9.99 µM (active).
Regarding `Cc1cc2nc3c(=O)[nH]c(=O)nc-3n(C[C@H](O)[C@H](O)[C@H](O)CO)c2cc1C`, the result in assay [18] was inactive.

Values taken from PubChem BioAssay (EPA / NIEHS).
